Potency and activity (max response) data for five compounds are collected here from PubChem BioAssay (NCATS).

Test [1] in a line: Viability qHTS for spleen associated tyrosine kinase inhibitor (SYKi) naive MV4-11 cells (AID 1963823). Note: nearly all actives have a fitted effect of over 40% in size. The conditions noted are these: MV4-11 AML viability, CellTiter-Glo luminescence, 72 h; series mostly up to 45 µM. In outline:
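In this viability screen, compounds acted on SYK inhibitor naive MV4-11 cells for three days (72 hr, 37 C). Remaining viable cells were measured by CellTiter-Glo luminescence following a 10 min room-temperature development.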
Background: In qHTS, concentration-response curves come from the screen itself.

The nature of test [2]: Viability qHTS for spleen associated tyrosine kinase inhibitor (SYKi) drug resistant MV4-11 cells (AID 1963824). Note: nearly all actives have a fitted effect of over 35% in size. The conditions noted are these: SYKi-resistant MV4-11 viability, CellTiter-Glo, 72 h; series mostly up to 45 µM. In outline:
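SYK inhibitor-resistant MV4-11 AML cells, 500 per well, added to predispensed compounds and incubated 72 hr at 37 C, 5% CO2. Viability measured by CellTiter-Glo luminescence after 10 min at room temperature.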

A short description of test [3]: Quantitative highthroughput screen to assess conditional lethalithy of NOMO1 cells grown in RPMI1640 with untreated serum (RPMI+s) (AID 1963876).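 For Viability: 100% = DMSO wells and 0% = empty wells without cells.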 Note: nearly all actives have a fitted effect of over 35% in size. The conditions noted are these: NOMO1 AML cells in RPMI+serum, CellTiter-Glo viability, 48 h; series mostly up to 45.8 µM. In outline: (§1)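 Each medium arm—HPLM with 10% dialyzed FBS, or RPMI1640 with 5 mM glucose and 10% untreated or dialyzed FBS—was screened against an 11-point, 3-fold compound titration for 48 h at 37 °C, with CellTiter-Glo luminescence as endpoint.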

A short description of test [4]: Quantitative highthroughput screen to assess conditional lethalithy of NOMO1 cells grown in RPMI1640 with dialyzed fetal bovine serum (RPMI+ds) (AID 1963877).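 For Viability: 100% = DMSO control wells and 0% = empty wells.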 Note: nearly all actives have a fitted effect of over 30% in size. The conditions noted are these: NOMO1 in RPMI+dialyzed FBS viability, ATP luminescence, 48 h; series mostly up to 45.8 µM. In outline:
as §1

Test [5] can be described thus: Quantitative highthroughput screen to assess conditional lethalithy of NOMO1 cells grown in Human Plasma-Like Medium with dialyzed fetal bovine serum (HPLM+ds) (AID 1963878).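 For Viability: 100% = DMSO wells and 0% = empty wells on each plate.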 Note: nearly all actives have a fitted effect of over 35% in size. The conditions noted are these: NOMO1 AML cells in HPLM+ds, CellTiter-Glo viability, 48 h; series mostly up to 45.8 µM. Summed up: as §1
The nature of test [6]: Quantitative highthroughput screen to assess conditional lethalithy of P12 Ichikawa cells grown in Human Plasma-Like Medium with dialyzed fetal bovine serum (HPLM+ds) (AID 1963879). Note: nearly all actives have a fitted effect of over 35% in size. The conditions noted are these: ATP luminescence, 48 h; Potency: viability; series mostly up to 45.8 µM. In outline:
as §1

A short description of test [7]: Quantitative highthroughput screen to assess conditional lethalithy of P12 Ichikawa cells grown in RPMI1640 with dialyzed fetal bovine serum (RPMI+ds) (AID 1963880).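 For Viability: 100% = DMSO wells and 0% = empty wells on each plate.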 Note: nearly all actives have a fitted effect of over 35% in size. The conditions noted are these: ATP luminescence, 48 h; Potency: P12-Ichikawa viability; series mostly up to 45.8 µM. In outline: as §1
Test [8] can be described thus: Quantitative highthroughput screen to assess conditional lethalithy of P12 Ichikawa cells grown in RPMI1640 with untreated serum (RPMI+s) (AID 1963881).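 For Viability: 100% = DMSO wells and 0% = empty wells without cells.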 Note: nearly all actives have a fitted effect of over 35% in size. The conditions noted are these: ATP luminescence, 48 h; Potency: viability; series mostly up to 45.8 µM. In outline: as §1
Test [9] is described as follows: Quantitative highthroughput screen to assess conditional lethalithy of SEM cells grown in Human Plasma-Like Medium with dialyzed fetal bovine serum (HPLM+ds) (AID 1963882). Note: nearly all actives have a fitted effect of over 35% in size. The conditions noted are these: SEM B-ALL cells in HPLM+ds, CellTiter-Glo viability, 48 h; series mostly up to 45.8 µM. Summed up: as §1
A general note: ATP-based viability assays read luminescence as a measure of living cells.

Test [10] in a line: Quantitative highthroughput screen to assess conditional lethalithy of SEM cells grown in RPMI1640 with unreated serum (RPMI+s) (AID 1963883).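 For Viability: 100% = DMSO wells and 0% = empty wells without cells.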 Note: nearly all actives have a fitted effect of over 35% in size. The conditions noted are these: SEM B-ALL cells, CellTiter-Glo viability, 48 h; series mostly up to 45.8 µM. In outline: as §1
The nature of test [11]: Quantitative highthroughput screen to assess conditional lethalithy of SEM cells grown in RPMI1640 with dialyzed fetal bovine serum (RPMI+ds) (AID 1963884).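 For Viability: 100% = DMSO control wells and 0% = empty wells without cells.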 Note: nearly all actives have a fitted effect of over 35% in size. The conditions noted are these: SEM B-ALL cells, RPMI+dialyzed FBS, CellTiter-Glo viability, 48 h; series mostly up to 45.8 µM. In outline:
as §1

Test [12] can be described thus: Cellular viability qHTS for adrenocortical cancer (ACC) cell line SW-13 (AID 1963989).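 For activity (max response): cells grown in serum-free medium with ITS supplement; % is set by controls: 0 for no effect and ±100 for the full control effect.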 Note: nearly all actives have a fitted effect of over 65% in size. The conditions noted are these: SW-13 ACC cells viability, CellTiter-Glo, 48 h; activity (max response): stronger effect = lower value. In outline: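 Compound titrations (up to 46 uM final, in DMSO) were applied to SW-13 cells for 48 h at 37C/5% CO2. Reading used CellTiter-Glo after 20 min at room temperature; fitted curves yielded IC50 and efficacy.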

Test [13] in a line: Cellular viability qHTS for adrenocortical cancer (ACC) cell line NCI-H295R (AID 1963990). Note: nearly all actives have a fitted effect of over 60% in size. The conditions noted are these: CellTiter-Glo ATP luminescence, 48 h; series mostly up to 46.1 µM. Summed up:
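Readout: CellTiter-Glo luminescence, 20 min RT. Exposure: 48 h, 37C/5% CO2. Cells: NCI-H295R, ITS-DMEM serum-free. Range: up to 46 uM. Analysis: 4PL fit, IC50 plus efficacy.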

Several values for one entry are separate records, joined by “and”; a condition that tells them apart may be missing. Equal entries are not always repeated. Records with an inconclusive call do not appear. Values without a mark were called inactive. Activity calls are given as the source filed them. Calls come from the whole dose curve; as a rule, active = well fitted curve in the direction sought with a large enough effect; inconclusive = small, poorly fitted or top-dose-only effect, or another doubt; inactive = no such curve, though single readings can be large; an effect the other way counts as inactive or inconclusive.
Potency is the fitted concentration of half-maximal effect.

Turning to `O=C(CCCCCCC(=O)Nc1cccnc1)NO`, the Potency in [1] was 3.32 µM (active); in test [2], 3.72 µM (active); in test [3], 20.9 µM (active); in [4], 20.9 µM (active); in test [5] it was 18.7 µM (active); in test [6] it was 7.43 µM (active). Besides, the Potency in [7] is 7.43 µM (active); in test [8], 8.33 µM (active); in [9] it was 8.33 µM (active); in test [10], 8.33 µM (active); in test [11], 6.62 µM (active); in test [12] it was 12.6 µM (active). Also, the Potency in [13] was 4.47 µM (active).
Turning to `CCN(CC)Cc1ccc2cc(COC(=O)Nc3ccc(C(=O)NO)cc3)ccc2c1`, the Potency in test [1] is 291 nM (active) and 468 nM (active); in test [2] it was 206 nM (active) and 372 nM (active); in test [3], 3.72 µM (active); in test [4] it was 3.72 µM (active); in [5], 2.96 µM (active); in test [6], 2.35 µM (active). Further, the Potency in test [7] was 2.35 µM (active); in [8], 2.35 µM (active); in [9], 1.66 µM (active); in test [10], 2.09 µM (active); in test [11] it was 1.87 µM (active); in [12] it was 2.82 µM (active). The Potency in test [13] was 1.78 µM (active).
On to `O=C(c1cncc(Br)c1)N1CCC(N2CCCC2)CC1`, for which the Potency result in [1], in test [2], in test [3], in test [4], in [5] and in test [6] was “inactive” throughout. For the same compound, the Potency entry in test [7], in [8], in test [9], in test [10], in test [11] and in test [13] was “inactive” each time. Moreover, the activity (max response) in [12] was 1.51%.
As to `COc1cc2c(cc1OC)CC(=O)N(CCCN(C)C[C@H]1Cc3cc(OC)c(OC)cc31)CC2`, the Potency entry in [1], in [2], in [3], in [4], in test [5] and in test [6] was “inactive” in each case. For the same compound, the Potency result in test [7], in [8], in test [9], in test [10], in [11] and in [13] was “inactive” each time. Moreover, in test [12], the activity (max response) is 10.3%.
Regarding `CC(C)(C)C(=O)Oc1ccc2c(c1)nc(NC(=O)c1cccc([N+](=O)[O-])c1)n2CCCO`, the Potency was 4.68 µM (active) in [1] and 9.34 µM (active) in test [2]. For the same compound, the Potency entry in [3], in test [4], in [5], in test [6], in test [7] and in test [8] was “inactive” each time. Further, the Potency result in test [9], in [10], in test [11] and in test [13] was “inactive” in each case. Moreover, the activity (max response) in test [12] was -24.3%.
